Laboratory results reported in PubChem BioAssay AID2669 (National Center for Advancing Translational Sciences (NCATS), 2010).
Records with an inconclusive call do not appear. Entries that show only a call come without a potency. Active and inactive are the calls of the source. Calls come from the whole dose curve; as a rule, active = well fitted inhibition curve with a large enough effect; inconclusive = small, poorly fitted or top-dose-only effect, or effect the other way; inactive = flat fitted curve, though single readings scatter.

Experiment: qHTS Assay Multiplex Screening to Identify Dual Action Probes in a Cell Model of Huntington: Cytoprotection (Protease relase)
Text: NIH Chemical Genomics Center [NCGC]
NIH Molecular Libraries Probe Production centers Network [MLPCN]
Assay Submitter (PI): Wei Zheng
Huntington's disease is a neurodegenerative disorder caused by a trinucleotide repeat expansion in Exon 1 of the Huntingtin gene. The CAG trinucleotide encodes glutamine and polyglutamine expansions cause cell death in selective areas of the brain. Huntington polyglutamine repeats have the tendency to form aggregates which are observable in later stages of the disease. The exact nature of the aggregates, whether toxic, protective, or insignificant, is unclear.
A stable PC12 cell line containing a gene fusion of Exon 1 of the Huntingtin gene linked to GFP under the control of the inducible ecdysone promoter were used as the cell-based model of Huntington Disease for high throughput screening. Exon 1 of the Huntingtin gene contained an expansion of 103 polyglutamines (Q103) which, when expressed, caused cell death and distinct, bright GFP aggregates. The amount of cell death and the size and intensity of GFP aggregates increased over time and induction level. In the primary screen, cell death were quantified with a measurement of ATP content in the cells. A maximal 40-50% of cell death was observed when the Huntington gene was induced in this cell line.
We optimized this assay in a homogeneous 1536 well format. A quantitative high throughput screen (qHTS) was conducted on the PC12 cells which were induced to express the toxic fusion construct. Small molecules which prevented cell death were considered hits, and were further studied. The present assay is an alternate assay for cytoprotection using Promega's Cytotox-Glo reagent.
PC12 cells stably containing a construct with an ecdysone inducible promoter expressing GFP fused to the exon 1 of HTTQ103 (Huntington protein which containing a 103 ployglutamine expansion) were used.
NCGC Assay Protocol Summary:
Sequence, Parameter, Description
1, Reagent, 5 uL 1500 cells/well 1536 TC treated White clear bottom plate
2, Compound, 23 nL Tebufenozide inducer (100 nM final) to all columns
3, Compound, 23 nL 40 uM to 0.5 nM Libraries
5, Reagent, 2 ul Promega's Cytotox-Glo assay reagent
6, Detector, 4 sec integration with a Viewlux Luminescent
Media consisted of phenol red free DMEM + 5% equine serum (Hyclone # SH30072.03 ), 5% supplemented Bovine Calf Serum (Hyclone # SH30074.03 ), 1x pen/strep, no G418

Row | Compound | Potency
1 | O=C1C=C2C=C[C@H]3C[C@@]2(O1)[C@H]1CCCCN31 | 794 nM (active)
2 | NC(=O)c1sc2nc3c(c(-c4cccs4)c2c1N)CCCC3 | inactive
3 | C[C@H]1CC[C@@]2(NC1)O[C@@H]1C[C@H]3[C@@H]4CC=C5C[C@@H](O)CC[C@]5(C)[C@@H]4CC[C@]3(C)[C@@H]1[C@@H]2C | inactive
4 | CCC(C)C(=O)OC1C(O)C2C(CN3CC(C)CCC3[C@]2(C)O)C2C[C@]34O[C@@]5(O)C(OC(=O)C(C)(O)CC)CCC3(C)C5C(OC(C)=O)C(OC(C)=O)C4[C@@]21O (some centres not stated) | inactive
5 | Oc1cc(Cl)ccc1Oc1ccc(Cl)cc1Cl | inactive
6 | CC[C@]1(C2=NCCN2)Cc2ccccc2O1 | inactive
7 | C[C@@]1(CO)[C@H](O)CC[C@@]2(C)[C@H]1CC[C@H]1C[C@@H]3C[C@@]12CC[C@]3(O)CO | inactive
